Values joined by “and” are separate entries in the source; they are usually repeats but may differ in a detail not shown here. Equal values may be shown once. Inconclusive results are not listed. Some structures have more than one record in an assay (separate samples or runs), and their calls can disagree. Active and inactive are the calls of the source. The calls were made as follows: active = hit-call score of the fitted dose curve at least 0.9, where 1 is the maximum; inconclusive = response in the unintended direction; inactive = score below 0.9.

The assay can be described thus: TOX21_p53_BLA_p3_viability: Viability Assessment in the Tox21 HCT-116 p53 Agonism Beta-lactamase Assay, Phase 3 (AID 2283593).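 Also: cells exposed to compound for 16 h before reading.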 The text has this: TOX21_p53_BLA_p3 is a cell-based, single-readout assay that uses HCT116, a human intestinal cell line, […] in a 1536-well plate.TOX21_p53_BLA_p3_viability is an assay readout measuring cellular ATP content and detected with CellTiter-Glo Luciferase-coupled ATP quantitation.TOX21_p53_BLA_p3_viability used a type of viability reporter where loss-of-signal activity can be used to understand changes in the cell viability. Furthermore, this assay endpoint can be referred to as a secondary readout, because this assay has produced multiple assay endpoints where this one serves a viability function. To generalize the intended target to other relatable targets, this assay endpoint is annotated to the cell cycle intended target family, where the subfamily is cytotoxicity.
Thawing Method: Place 14 mL of pre-warmed thaw medium into a 15 mL of conical tub. Remove the vial of cells to be thawed from liquid nitrogen and thaw rapidly by placing at 37C in a water bath with gentle agitation for 1-2 minutes. Decontaminate the vial by wiping with 70% ethanol before opening in a biological safety cabinet. Transfer the vial contents drop-wise into 14 mL of thaw medium in a sterile 15-mL conical tub. Centrifuge cells at 900 rpm for 4 minutes and resuspend in thaw medium. Transfer contents to the T75 tissue culture flask containing Thaw Medium and place flask in a humidified 37C/5% CO2 incubator. Switch to growth medium at first passage.Propagation Method: Aspirate medium, rinse once in DPBS, add 0.25% Trypsin/EDTA and swirl to coat the cell evenly. Add an equal volume of Growth Medium to inactivate Trypsin after 2-3 minutes incubation at 37C. Centrifuge cells at 900 rpm for 4 minutes and resuspend in growth medium. Cell should be passage or fed at least twice a week.Assay Protocol: Harvest cells from culture in growth medium and resuspend in assay medium. 2.2 Dispense 4000 cells/5 uL/well into 1536-well black/clear bottom plates using a Multidrop dispenser. After the cells were incubated at 37C for 5 hours, 23 nL of compounds dissolved in DMSO were transferred to the assay plate by a PinTool resulting in a 217-fold dilution. Incubate the plates for 16 hours at 37C, 5% CO2. Add 1 uL of 6X LiveBLAzer FRET B/G (CCF4-AM) Substrate Mixture to each well using a BioRAPTR dispenser and incubate the plates at room temperature for 2 hours. Measure fluorescence intensity at 460 and 530 nm emission and 405 nm excitation by an Envision detector. Data is expressed as the ratio of 460nm/530nm emissions. Add 4 uL of Cell-titer Glo to each well using BioRAPTR and incubate the plates at room temperature for […]. For cell viability readout that measures cytotoxicity, 4 ul/well of CellTiter-Glo reagent was added into the assay plates using a Flying Reagent Dispenser. After 30 min incubation at room temperature, the luminescence intensity in the plates was measured using a ViewLux plate reader.
With `CCCCOCCOC(C)=O`, the molecule was classed as inactive.

In the case of `COc1ccccc1OC`, the outcome was inactive.

In the case of `c1ccc(N=NNc2ccccc2)cc1`, the call was inactive.

`O=C(OC1CCCCC1)c1ccccc1C(=O)OC1CCCCC1`: the result was inactive.

On to `Nc1cccc(Cl)c1`, for which the result was inactive.

Consider `CC(C#N)CCC#N` (stereo not given), for which the molecule was classed as inactive.

Turning to `C[C@H]1CCCC(=O)CCC/C=C/c2cc(O)cc(O)c2C(=O)O1`, the result was inactive.

As to `C[C@]12CCC(=O)C[C@@H]1CC[C@@H]1[C@@H]2CC[C@]2(C)[C@@H](O)CC[C@@H]12`, the result was inactive.

On to `CCNc1nc(NC(C)(C)C)nc(SC)n1`, for which the molecule was classed as inactive.

With `C=C(C)C#N`, the call was inactive.

Take `CCOC(=O)/C=C(C)/C=C/C[C@@H](C)CCCC(C)C`: the AC50 (as a rule, the concentration giving half of the maximal activity seen) is 58.3 µM (active).

`CCN1CCC2(CC1)COc1cc3c(cc12)N(C(=O)c1ccc(-c2ccc(-c4nnc(C)o4)cc2C)cc1)CC3`: the AC50 was 67.5 µM (active).

For the molecule `Nc1ccc(-c2ccc(N)c(Cl)c2)cc1Cl`, the molecule was called inactive.

As for `COc1cc(-c2ccc(N)c(OC)c2)ccc1N`, the molecule was classed as inactive.

For `CC(C)(OO)c1ccccc1`, the outcome was inactive.

As to `CCCCCCCCCCCCCCCC[n+]1ccccc1`, the AC50 was 45.6 µM (active) and 81 µM (active) and 46.1 µM (active); the result was inactive.

Regarding `O=[N+]([O-])c1ccc(O)c([N+](=O)[O-])c1`, the molecule was called inactive.

For `COP(=S)(OC)Oc1cc(Cl)c(Br)cc1Cl`, the outcome was inactive.

Consider `COc1cccc(C=O)c1`, for which the molecule was called inactive.

With `O=C(O)C(Cl)(Cl)Cl`, the result was inactive.

As to `CCC[CH2][Sn]([CH2]CCC)([CH2]CCC)[O]C(=O)c1ccccc1`, the AC50 was 2.09 µM (active).

For the molecule `C1CCC(NC2CCCCC2)CC1`, the call was inactive.

As to `O=C1C2(Cl)C3(Cl)C4(Cl)C(Cl)(Cl)C5(Cl)C3(Cl)C1(Cl)C5(Cl)C24Cl` (stereo not given), the AC50 is 80.6 µM (active) and 78.5 µM (active).

Turning to `CC(C)OC(=O)Nc1ccccc1`, the outcome was inactive.

`CC(C)(C)CC(C)(C)c1ccc(O)cc1`: the AC50 is 35 µM (active) and the call was inactive.

On to `CCOP(=S)(OCC)SCSP(=S)(OCC)OCC`, for which the molecule was classed as inactive.

For `COP(=S)(OC)Oc1ccc(S(=O)(=O)N(C)C)cc1`, the outcome was inactive.

As to `COP(=S)(OC)Oc1ccc(Sc2ccc(OP(=S)(OC)OC)cc2)cc1`, the molecule was classed as inactive.

As for `C[C@H]1O[C@@H](O[C@H]2[C@@H](O)C[C@H](O[C@H]3[C@@H](O)C[C@H](O[C@H]4CC[C@@]5(C)[C@H](CC[C@@H]6[C@@H]5CC[C@]5(C)[C@@H](C7=CC(=O)OC7)CC[C@]65O)C4)O[C@@H]3C)O[C@@H]2C)C[C@H](O)[C@@H]1O`, the AC50 is 30 nM (active) and 51.3 nM (active).

As to `CNC`, the outcome was inactive.

With `Cc1ccccc1N`, the molecule was called inactive.

For the molecule `O=[N+]([O-])c1c(Cl)c(Cl)cc(Cl)c1Cl`, the call was inactive.

Turning to `CCC(C)(C)c1ccc(O)c(C(C)(C)CC)c1`, the AC50 was 52.9 µM (active) and 64 µM (active).

On to `ClC1=C(Cl)[C@]2(Cl)[C@H]3[C@H]([C@H]4C=C[C@H]3C4)[C@@]1(Cl)C2(Cl)Cl`, for which the molecule was called inactive.

As for `COc1cc2c(cc1OC)[C@@]13CCN4CC5=CCO[C@H]6CC(=O)N2[C@H]1[C@H]6[C@H]5C[C@H]43`, the result was inactive.

For `BrCCBr`, the call was inactive.

Take `Clc1nc(Cl)nc(Cl)n1`: the molecule was classed as inactive.

`Oc1cccc2cccnc12`: the call was inactive.

The record behind these values is PubChem BioAssay (EPA / NIEHS).
